Structures can show the parent of a compound that is named as a salt.
Legend:
Assay in all cases: Euclidean distance of Cell Painting phenotypic profile (signed KS, 77 features) to DMSO centroid (dimensionless distance); 5 or 10 uM (library dependent); higher = stronger phenotypic change vs DMSO (phenoactivity)
Details in all cases: 48 h
786-O = system: 786-O
Outline: (§1)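 Five cancer lines, together with a healthy fibroblast line, received library compounds for 48 h at a library-dependent 10 or 5 uM and 0.1% DMSO final. Harmony then derived 77 features from confocal 20X images (9 fields/well) of the stained cells, scoring each as a signed Kolmogorov-Smirnov statistic against same-plate vehicle wells. After plate-position correction, correlation weighting and replicate averaging at the top dose, phenoactivity was taken as each profile's Euclidean distance to the median vehicle profile.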

A549 = system: A549
Outline: as §1

DU145 = system: DU145
Outline: as §1

FB = system: FB
Outline: as §1

HEPG2 = system: HEPG2
Outline: as §1

OVCAR4 = system: OVCAR4
Outline: as §1

Row | Structure (SMILES) | Euclidean distance (786-O) | Euclidean distance (A549) | Euclidean distance (DU145) | Euclidean distance (FB) | Euclidean distance (HEPG2) | Euclidean distance (OVCAR4)
1 | CN1CCN(C2=Nc3ccccc3Oc3ccc(Cl)cc32)CC1 [Loxapine Succinate] | 0.937 | 0.901 | 1.33 | 0.885 | 0.582 | 0.838
2 | COc1cc(N2CCC(N3CCN(C)CC3)CC2)ccc1Nc1ncc(Cl)c(Nc2ccccc2P(C)(C)=O)n1 | 1.49 | 2.29 | 2.68 | 4.2 | 1.51 | 1.74
3 | CO/N=C(\C(=O)N[C@@H]1C(=O)N2C(C(=O)O)=C(COC(N)=O)CS[C@H]12)c1ccco1 [Cefuroxime sodium] | 0.996 | 0.519 | 0.747 | 0.81 | 1.48 | 1.04
4 | CC(=O)[O-].[K+] [Potassium acetate] | 1.42 | 0.754 | 1.27 | 0.927 | 0.554 | 1.3
5 | CC[C@H](c1ccc(O)cc1)[C@@H](CC)c1ccc(O)cc1 [Hexestrol] | 1.62 | 1.07 | 0.97 | 0.95 | 0.662 | 1.06
6 | CO[C@@H](C)Cn1c(=O)n(C)c2cnc3ccc(-c4cncc(C(C)(C)O)c4)cc3c21 | 3.52 | 4.06 | 2.18 | 4.79 | 2.61 | 3.29
7 | O=c1[nH]cnc2c1ncn2[C@H]1CC[C@@H](CO)O1 [Didanosine] | 1.21 | 1.3 | 1.12 | 0.891 | 0.649 | 0.793
8 | CC(C)(C)NCC(O)c1ccc(O)c(CO)c1 (stereo unspecified) [Salbutamol Sulfate] | 1.57 | 0.928 | 1.27 | 0.735 | 1.31 | 1.78
9 | CCCCc1oc2ccccc2c1C(=O)c1cc(I)c(OCCN(CC)CC)c(I)c1 [Amiodarone HCl] | 1.56 | 1.84 | 2.02 | 1.95 | 2.01 | 2.4
10 | Oc1ccc(C2CNCCc3c2cc(O)c(O)c3Cl)cc1 (stereo unspecified) [Fenoldopam mesylate] | 1.43 | 1.07 | 0.768 | 0.976 | 1.19 | 0.867
11 | CC(C)(CO)[C@@H](O)C(=O)NCCC(=O)NCCSSCCNC(=O)CCNC(=O)[C@H](O)C(C)(C)CO [D-Pantethine] | 1.1 | 1.2 | 0.679 | 1 | 0.969 | 1.35
12 | CC(=O)CC/C=C(\C)CC/C=C(\C)CC/C=C(\C)CCC=C(C)C [Teprenone] | 1.06 | 0.693 | 0.749 | 1.12 | 1.1 | 1.23
13 | C=CCc1cccc(/C=N/NC(=O)CN2CCN(Cc3ccccc3)CC2)c1O | 2.25 | 2.14 | 1.28 | 1.79 | 2.31 | 2.68
14 | COC(=O)Nc1nc2cc(Sc3ccccc3)ccc2[nH]1 [Fenbendazole] | 2.61 | 2.78 | 3.05 | 2.21 | 2.12 | 2.83
15 | CS(=O)(=O)CCNCc1ccc(-c2ccc3ncnc(Nc4ccc(OCc5cccc(F)c5)c(Cl)c4)c3c2)o1 | 3.78 | 3.57 | 3.75 | 4.09 | 4.37 | 3.36
16 | C[C@@H]1C[C@H]2[C@@H]3CCC4=CC(=O)C=C[C@]4(C)[C@@]3(F)[C@@H](O)C[C@]2(C)[C@@]1(O)C(=O)COP(=O)(O)O [Dexamethasone Sodium Phosphate] | 1.79 | 2.25 | 2.22 | 1.44 | 0.744 | 2.38
17 | CN(C)c1ccc2c(c1)Sc1cc(N(C)C)ccc1N2 [TRx0237 (LMTX) mesylate] | 2.79 | 3.35 | 2.69 | 3.38 | 2.95 | 2.88
18 | COc1cc2c(cc1OC)CC(=O)N(CCCN(C)C[C@H]1Cc3cc(OC)c(OC)cc31)CC2 [Ivabradine HCl] | 1.05 | 1.49 | 1.14 | 0.867 | 2.1 | 0.925
19 | CCCCCCCCCCCCCCCCCCOP(=O)([O-])OC1CC[N+](C)(C)CC1 [Perifosine (KRX-0401)] | 1.95 | 1.09 | 0.853 | 1.23 | 2.19 | 1.79
20 | O=C1c2ccccc2C(=O)c2c1ccc(O)c2O [Alizarin] | 1.65 | 1.45 | 1.35 | 1.58 | 1.48 | 1.07
21 | C=C1/C(=C\C=C2/CCC[C@]3(C)[C@@H]([C@H](C)CCCC(C)(C)O)CC[C@@H]23)C[C@@H](O)C[C@@H]1O [Calcitriol] | 1.91 | 1.1 | 1.24 | 2.23 | 0.859 | 1.36
22 | CC(C)(C)NC[C@H](O)c1ccc(O)c(CO)c1 [levalbuterol tartrate] | 0.685 | 0.326 | 0.582 | 0.969 | 0.566 | 0.907
23 | O=C(O)C1CSCN1 (stereo unspecified) [Timonacic] | 1.39 | 0.753 | 0.835 | 0.853 | 0.578 | 1.18

Row | Structure (SMILES) | Euclidean distance (786-O) | Euclidean distance (A549) | Euclidean distance (DU145) | Euclidean distance (FB) | Euclidean distance (HEPG2) | Euclidean distance (OVCAR4)
24 | O=C1Nc2ccc(I)cc2/C1=C/c1cc(Br)c(O)c(Br)c1 | 1.58 | 0.975 | 0.984 | 1.02 | 0.668 | 1.3
25 | CCCCC(=O)N(Cc1ccc(-c2ccccc2-c2nn[nH]n2)cc1)C(C(=O)O)C(C)C.CCOC(=O)C(C)CC(Cc1ccc(-c2ccccc2)cc1)NC(=O)CCC(=O)O (stereo unspecified) [Sacubitril/valsartan (LCZ696)] | 0.856 | 0.709 | 1.24 | 1.04 | 0.622 | 1.01
26 | O=C(C[S+]([O-])Cc1ccco1)NC/C=C\COc1cc(CN2CCCCC2)ccn1 (stereo unspecified) [Lafutidine] | 0.976 | 1.04 | 1.52 | 1.4 | 2.06 | 1.4
27 | Cc1[nH]c2ccccc2c1CCNCc1ccc(/C=C/C(=O)NO)cc1 [Panobinostat] | 3.44 | 4.4 | 4.84 | 3.48 | 4.4 | 3.58
28 | COc1ccc(C(Cl)=C(c2ccc(OC)cc2)c2ccc(OC)cc2)cc1 [Chlorotrianisene] | 1.13 | 1.23 | 0.763 | 1.08 | 1.11 | 1.04
29 | C=CC(=O)Nc1cccc(Nc2nc(Nc3ccc(OCCOC)cc3)ncc2F)c1 [Spebrutinib (CC-292. AVL-292)] | 2.73 | 3.75 | 3.51 | 3.98 | 3.25 | 2.96
30 | C[C@H](NC(=O)/C(C#N)=C/c1cccc(Br)n1)c1ccccc1 | 3.27 | 3.07 | 3.01 | 3.17 | 2.6 | 2.17
31 | CN1CCN(c2c(F)cc3c(=O)c(C(=O)O)cn4c3c2OCN4C)CC1 [Marbofloxacin] | 0.878 | 0.762 | 0.494 | 1.1 | 1.53 | 0.752
32 | CC(=O)c1cc([N+](=O)[O-])c(Sc2ccc(F)cc2F)s1 | 0.453 | 0.953 | 0.697 | 0.781 | 2.06 | 1.97
33 | C=C(c1ccc(C(=O)O)cc1)c1cc2c(cc1C)C(C)(C)CCC2(C)C [Bexarotene] | 2.33 | 2 | 1.58 | 1.39 | 1.63 | 1.48
34 | CC(C)(C)Cn1c(N)nc2ccc(-c3[nH]c(C(C)(C)C)nc3-c3ccc(F)cc3)nc21 | 4.34 | 2.69 | 2.57 | 3.56 | 4.51 | 3.76
35 | CN(NC(=O)CC(=O)NN(C)C(=S)c1ccccc1)C(=S)c1ccccc1 [Elesclomol (STA-4783)] | 5.12 | 5.4 | 4.86 | 6.42 | 1.29 | 6.01
36 | COc1cc(-c2cc(-c3cccc(O)c3)cnc2N)cc(OC)c1OC | 2.06 | 2.24 | 1.46 | 2.23 | 1.93 | 1.77
37 | COc1cc2c(cc1OC)-c1cc3ccc(OC)c(OC)c3c[n+]1CC2 [Palmatine] | 0.525 | 0.996 | 0.565 | 0.73 | 1.18 | 0.631
38 | O=C(Nc1ccc(-c2ccnc(Nc3ccc(N4CCOCC4)cc3)n2)cc1)C1CCCN1 (stereo unspecified) | 0.834 | 1.49 | 1.24 | 1.52 | 1.48 | 0.844
39 | Cc1ncc([N+](=O)[O-])n1CCO [Metronidazole] | 0.797 | 0.775 | 0.948 | 1.08 | 0.943 | 1.6
40 | CC(=O)Oc1ccccc1C(=O)Nc1ncc([N+](=O)[O-])s1 [Nitazoxanide] | 1.27 | 1.18 | 1.96 | 1.68 | 1.32 | 1.34
41 | Cn1cnc2c(F)c(Nc3ccc(Br)cc3Cl)c(C(=O)NOCCO)cc21 [Selumetinib (AZD6244)] | 2.23 | 2.67 | 2.91 | 2.95 | 1.72 | 2.19
42 | CC(C)OC(=O)C(C(=O)OC(C)C)=C1SC=CS1 [Malotilate] | 1.94 | 1.09 | 0.92 | 1.39 | 1.08 | 1.29
43 | O=c1ncn2nc(Sc3ccc(F)cc3F)ccc2c1-c1c(Cl)cccc1Cl | 1.78 | 0.873 | 1.38 | 1.63 | 1.25 | 1.55
44 | Cc1onc(-c2ccccc2)c1C(=O)N[C@@H]1C(=O)N2[C@@H]1SC(C)(C)[C@@H]2C(=O)O [Oxacillin sodium monohydrate] | 1.39 | 1.09 | 1.47 | 1.11 | 0.665 | 1.37
45 | CCC(=O)N1CCN(c2ccc(-n3c(=O)ccc4cnc5ccc(-c6cnc7ccccc7c6)cc5c43)cc2C(F)(F)F)CC1 [Torin 1] | 2.66 | 3.46 | 2.74 | 4.26 | 2.78 | 3.47
46 | CC(C)C(=O)Oc1ccc(CO)cc1[C@H](CCN(C(C)C)C(C)C)c1ccccc1 [Fesoterodine Fumarate] | 0.902 | 1.2 | 1.33 | 0.688 | 1.16 | 1.69

From the supplement of paper PMC10127200
